Shiga inhibitor – inhibitors of Shiga toxin in Vero cells; inhibition, % at 38.7 µM; actives 9.2% (n = 290,000); Vero cells, Shiga toxin protein synthesis inhibition reporter; AID 2315; in the data active means inhibition mostly above about 28%, no sharp cut-off; inactive means mostly below about 43%; further: 0% is about no effect
AMA1 RON2 block – inhibitors of Plasmodium falciparum AMA1-RON2 interaction. AlphaScreen AMA1-biotinylated RON2 peptide binding. Potency, µM (top dose mostly 58.2 µM), inactives show top-dose activity change, negative = inhibition, usual class: inhibitors. actives 0.2% (n = 360,000). AID 720542;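 further: potency means the concentration at half of the fitted maximal effect; 0% = vehicle wells and -100% = peptide control; nearly all actives have a fitted effect of over 45% in size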
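AMA1 (3D7) with his tag at 25 nM final met compounds first, then biotinylated RON2 peptide at 25 nM; detection used donor plus acceptor beads, 10 µg/mL apiece, read by AlphaScreen after 30 min at room temperature.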
Cycloheximide cs – counter-screen for Shiga toxin inhibitors: cycloheximide protein synthesis inhibition; cell reporter, cycloheximide protein synthesis inhibition counterscreen; max response, %; actives 12% (n = 300,000); AID 2314; in the data active means max response mostly above about 13%, no sharp cut-off; inactive means mostly below about 14%; further: read at 38.3 µM for the half of the compounds with a filed dose; 0% is about no effect
Pf growth 48h – inhibits P. falciparum growth in the first generation, 48 h; P. falciparum luciferase growth in erythrocytes, 48 h; Potency, µM (series often up to 28.7 µM), for the others: at the highest dose activity change, negative = inhibition, usual class: inhibitors; actives 5.9% (n = 310,000); further: potency means the concentration at half of the fitted maximal effect; on the % scale 0 is the no-effect control and ±100 the full control effect
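Cell-based growth assay: transgenic P. falciparum expressing firefly luciferase, cultured in red cells within RPMI 1640 containing 0.5% w/v Albumax, 24 mM bicarbonate and gentamycin. A drop in luciferase activity indicates inhibition.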
SARS PLpro yeast – inhibitors of SARS-CoV papain-like protease in yeast; S. cerevisiae expressing SARS-CoV PLpro, growth rescue; Potency, µM (highest dose often 32.9 µM), for inactives: at the top dose activity, positive = growth rescue, actives largely listed as activators; actives 0.19% (n = 330,000); AID 485353; calls by dose curve; further: potency means the concentration at half of the fitted maximal effect; 0% is about no effect; nearly all actives have a fitted effect of over 55% in size
Pf growth 96h – P. falciparum growth inhibition at 96 hours; P. falciparum luciferase reporter growth, 96 h; Potency, µM (series often up to 28.7 µM), without a hit: at the top dose activity change, negative = inhibition, usual class: inhibitors; actives 6.9% (n = 320,000); AID 504834; further: potency means the concentration at half of the fitted maximal effect; on the % scale 0 is the no-effect control and ±100 the full control effect
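Cell-based qHTS: luciferase-tagged P. falciparum in erythrocytes (2% hematocrit, 0.05% parasitemia final) incubated with compounds for 96 hours, 37 C, 5% CO2; luciferase detection reagent then added and luminescence measured.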
* = called active by the depositor. Rows were chosen to be rich in hits. Some 19% of all compounds tested hit in one or more screens of this group. Unless noted, the call rests on the fitted dose curve; in most records, active means well fitted curve in the direction sought with a large enough effect; inconclusive means small, poorly fitted or top-dose-only effect, or another doubt; inactive means no such curve, though single readings can be large; an effect the other way counts as inactive or inconclusive.

`CCS(=O)(=O)N1Cc2ccccc2CC1C(=O)Nc1ccc(F)cc1` (centres undefined) gave Shiga inhibitor 36*, AMA1 RON2 block -5%, Cycloheximide cs 24*, Pf growth 48h 135%, SARS PLpro yeast 0% and Pf growth 96h -1%.
COc1cccc(N2CCN(CC(=O)Nc3ccccc3C(=O)NCc3ccccc3)CC2)c1 was read as AMA1 RON2 block -13%, Pf growth 48h 9.3µM*, SARS PLpro yeast -1% and Pf growth 96h inconclusive.
`CN1CCN(c2ncnc3c2ncn3[C@H]2CN(Cc3ccc(-c4ccccc4)cc3)C[C@@H](CO)O2)CC1` gave AMA1 RON2 block -27%.
For CCCCn1c(SCC(=O)NCc2ccccc2)nc2ccc(N3CCOCC3)cc2c1=O the results were Shiga inhibitor -1, AMA1 RON2 block 15%, Cycloheximide cs -2, Pf growth 48h 12µM*, SARS PLpro yeast 2% and Pf growth 96h 29%.
`O=C(CCc1nc2ccccc2c(=O)[nH]1)NNC(=O)COc1ccc(Br)cc1` gave AMA1 RON2 block 69%, Pf growth 48h 33%, SARS PLpro yeast -3% and Pf growth 96h -24%.
Cc1cccc(-c2cc3nc4c(c(NCc5ccco5)n3n2)CCCC4)c1 was read as Shiga inhibitor 126*, AMA1 RON2 block -8%, Cycloheximide cs 57*, Pf growth 48h -11%, SARS PLpro yeast -41% and Pf growth 96h 0%.
`O=C(Nc1ccc(Cl)cc1)NC1CCCC1Cc1ccco1` (centres undefined) gave Shiga inhibitor 47*, AMA1 RON2 block 6%, Cycloheximide cs 41*, Pf growth 48h 10µM*, SARS PLpro yeast -28% and Pf growth 96h inconclusive.
Clc1ccc(-n2ncc3c(NCc4cccs4)ncnc32)cc1 was read as Shiga inhibitor -5, AMA1 RON2 block -3%, Cycloheximide cs -5, Pf growth 48h inconclusive, SARS PLpro yeast -2% and Pf growth 96h inconclusive.
COc1ccc(NC(=S)N2CCc3ccccc3C2)cc1 was read as Shiga inhibitor 28, AMA1 RON2 block -9%, Cycloheximide cs 12, Pf growth 48h -5%, SARS PLpro yeast 11% and Pf growth 96h -7%.
`CC(=O)NCCn1c(SCc2cccc([N+](=O)[O-])c2)nc2ccccc2c1=O` gave Shiga inhibitor -13, AMA1 RON2 block 1%, Cycloheximide cs -8, Pf growth 48h -15%, SARS PLpro yeast -3% and Pf growth 96h -3%.
Screening Cc1[nH]c2c(ccc3cccnc32)c1C returned Shiga inhibitor 41*, AMA1 RON2 block inconclusive, Cycloheximide cs 17*, Pf growth 48h 18%, SARS PLpro yeast 0% and Pf growth 96h 19%.
For CN1C(=O)c2ccc(S(=O)(=O)c3ccc(C(=O)O)cc3)cc2C1=O the results were Shiga inhibitor -1, AMA1 RON2 block 5%, Cycloheximide cs 11, Pf growth 48h 17%, SARS PLpro yeast 9% and Pf growth 96h 30%.
Screening COc1ccc(C(=O)Nc2ccc(Cl)cn2)cc1Cl returned Shiga inhibitor 79*, AMA1 RON2 block -5%, Cycloheximide cs 50*, Pf growth 48h 84%, SARS PLpro yeast 0% and Pf growth 96h 96%.
Cc1onc(-c2c(Cl)cccc2Cl)c1NC(=O)N1CCSCC1 was read as Shiga inhibitor -5, AMA1 RON2 block -8%, Cycloheximide cs -2, Pf growth 48h 42%, SARS PLpro yeast 1% and Pf growth 96h 71%.
CCC1CSC(=Nc2ccc(C)cc2)N1C(=O)CN1C(=O)NC2(CCCC2)C1=O (centres undefined) was read as Shiga inhibitor 74*, AMA1 RON2 block 3%, Cycloheximide cs 34*, Pf growth 48h -54%, SARS PLpro yeast 1% and Pf growth 96h -45%.
For COC(=O)c1ccc(CSc2ccc3nnc(-c4cccc(F)c4)n3n2)o1 the results were Shiga inhibitor -8, AMA1 RON2 block 0%, Cycloheximide cs 0, Pf growth 48h 12µM*, SARS PLpro yeast -4% and Pf growth 96h inconclusive.
